Only some compounds are listed: those with a hit (about 8.2% of all), similar ones and a draw of the others.
ELG1 DNA repair = ELG1-dependent DNA repair inhibition | HEK293T ELG1-luciferase reporter, luminescence, 16 h; DNA damage induced by 5-fluorouridine | actives 2.3% (n = 330,000) | AID 504467 | Potency, µM (highest dose often 46.1 µM), inactives show at the highest dose activity change, negative = inhibition, usual class: inhibitors; also: % is scaled to controls: 0 for no effect and ±100 for the full control effect; nearly all actives have a fitted effect of over 55% in size
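Reporter activity after DNA damage by 5-fluorouridine is monitored. Compound-treated cells incubate 16 hr at 37 °C, then ONE-Glo is added for 30 min before luminescence reading.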
MCF10A rerep = inducers of DNA re-replication in MCF 10A breast cells; MCF 10A DNA re-replication, Hoechst nuclear intensity, 48 h; Potency, µM (highest dose often 46.1 µM), inactives show at the highest dose activity, positive = re-replication, most hits filed as activators; actives 2.9% (n = 350,000); also: % of control where 0% means no effect; nearly all actives have a fitted effect of over 50% in size
KB-V1 MDR tox = kills drug-selected multidrug resistant KB-V1 cells. KB-V1 MDR cells viability, CellTiter-Glo, 72 h. Potency, µM (highest dose often 46.1 µM), hits mostly cytotoxic. actives 3.4% (n = 400,000); also: % is scaled to controls: 0 for no effect and ±100 for the full control effect; nearly all actives have a fitted effect of over 60% in size
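Potencies derive from concentration-effect curves fitted to normalized luminescence (CellTiter-Glo) of KB-V1 cells treated for 72 h at 37 degrees C in phenol-red-free DMEM containing 10% FBS.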
KB-3-1 cytotox = KB-3-1 parental cell cytotoxicity; AID 1347075; Potency, µM (titrated, usually from 46.1 µM), hits mostly cytotoxic; KB-3-1 viability, CellTiter-Glo ATP luminescence, 72 h; actives 1.4% (n = 400,000); also: % is scaled to controls: 0 for no effect and ±100 for the full control effect; nearly all actives have a fitted effect of over 60% in size
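Multi-concentration cytotoxicity screen in KB-3-1 cells grown in DMEM lacking phenol red with 10% FBS. After 72 h at 37 °C with compound, ATP-dependent luminescence was recorded.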
SW480 rerep = inducers of DNA re-replication in SW480 colon cancer cells; SW480 DNA re-replication, Hoechst DNA content imaging, 48 h; Potency, µM (titrated, usually from 46.1 µM), inactives show top-dose re-replication activation, hits mostly activators; actives 1.8% (n = 340,000); AID 624297; also: % of control where 0% means no effect; nearly all actives have a fitted effect of over 55% in size
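Image-based DNA-content assay: after two days of treatment, nuclei were labelled with the DNA dye Hoechst and imaged, and hits were compounds raising the count of nuclei showing high fluorescence intensity.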
* hit, by the source's call; i = inactive; ? = inconclusive; / = no result given; ! = a repeat was not active. Calls follow the shape of the dose curve; as a rule, active = well fitted curve in the direction sought with a large enough effect; inconclusive = small, poorly fitted or top-dose-only effect, or another doubt; inactive = no such curve, though single readings can be large; an effect the other way counts as inactive or inconclusive. Potency is read from the fitted curve at half-maximal effect.

SMILES	ELG1 DNA repair	MCF10A rerep	KB-V1 MDR tox	KB-3-1 cytotox	SW480 rerep
O=C1CCCc2c1nc(-c1ccc(F)cc1)n2O	-4%	4%	i	i	-19%
Cc1ccc(/C=C2/CNC/C(=C/c3ccc(C)cc3)C2=O)cc1	/	?	4.1µM*	3.3µM*	4.6µM*
CC(=O)c1ccc(-c2ccc(-c3cc(=O)oc4c(C(C)C)ccc(C)c34)cc2)cc1	?	?	i	i	-10%
NS(=O)(=O)c1cccc(NC(=O)CSc2nn(-c3ccccc3)c(=S)s2)c1	?	2%	i	i	-1%
COc1ccc2[nH]c3c(c2c1)CCN1C(=O)N([C@@H](C)C(=O)NCCc2ccc(F)cc2)C(=O)[C@]31C	-16%	?	?	12µM*	?
CCOc1ccc(CCNC(=O)COC(=O)c2cccnc2SC)cc1OCC	-4%	6%	i	i	-3%
c1csc(-c2nc(NCC3CCCO3)c3ccccc3n2)c1 (stereo unspecified)	-21%	8%	i	i	1%
Cc1ccc(C(=O)C(C)CN2CCCCC2)cc1 (stereo unspecified)	/	4%	/	/	12%
COc1cc(NC(=O)c2cccs2)c(OC)cc1NC(=O)CCC(=O)Nc1ccc2ncccc2c1	15µM*	21µM*	i	i	?
Cc1ccccc1-c1csc(C(C)(O)c2ccc(F)c(F)c2)n1 (stereo unspecified)	/	/	i	i	/
Cc1[nH]n(-c2ccccc2)c(=O)c1C(C[N+](=O)[O-])c1ccc(Cl)cc1 (stereo unspecified)	-7%	?	i	i	16µM*
CC(=O)c1c(C)[nH]c(C(=O)CN2CCN(S(=O)(=O)c3ccccc3F)CC2)c1C	12µM*	11%	?	i	-1%
CCCc1cc(N2CCCC(C(=O)Nc3cc(Cl)ccc3OC)C2)n2ncnc2n1 (stereo unspecified)	/	17%	13µM*	i	-10%
CC1CCN(Cc2c(C(=O)N/N=C/c3cc(Br)ccc3O)nnn2-c2nonc2N)CC1	2.6µM*	2%	?	?	?
CCOc1cccc(CC(=O)N2CCc3c([nH]c4ccc(OC)cc34)C2c2ccc(F)cc2)c1OCC (stereo unspecified)	/	/	i	i	/
O=c1c2cc([N+](=O)[O-])ccc2nc(CN2CCN(c3ccccn3)CC2)n1-c1ccccc1F	?	11%	i	i	-6%
CC(=O)COc1nc2c(c(-c3ccco3)c1C#N)CCc1ccccc1-2	8.2µM*	?	?	?	9%
COc1cc(N/N=C(\C)c2ccc(N)cc2)nc(-c2ccccc2)n1	?	18µM*	i	i	3%
CC(C)(C)c1ccc(OCc2ccc(C(=O)N3CCOCC3)o2)cc1	?	9%	26µM*	i	?
O=C(CN1CCN(c2ccc(Cl)cc2)CC1)Nc1ccc(F)cc1	-25%	2%	21µM*	?	-1%
CN(C)C(=O)c1cc(C(=O)c2ccc(F)cc2C(F)(F)F)c[nH]1	8.2µM*	12%	i	?	3%
COc1cccc(/C=N/Nc2ccc([N+](=O)[O-])cn2)c1O	?	?	i	5.2µM*	1.2µM*
CCCNC(=O)OC[C@H]1O[C@H](CCO/N=C(\C)CCN2CCc3nc(-c4ccccc4)c(-c4ccccc4)cc3C2)C=C[C@@H]1Oc1ccc(OC)cc1	6.5µM*	?	/	/	?
CC(=O)c1c(C)[nH]c(C(=O)OCc2ccccc2F)c1C	?	-1%	4.6µM*	i	-4%
CN(C)c1cc[n+](CC(=O)Nc2ccc(Oc3ccccc3)cc2)cc1	-21%	?	?	16µM*	10%
SMILES	ELG1 DNA repair	MCF10A rerep	KB-V1 MDR tox	KB-3-1 cytotox	SW480 rerep
COc1cc(/C=C(\C#N)c2ccccn2)cc(OC)c1O	-15%	?	?	7.3µM*	?
CC(C)Sc1ncc(Cl)c(C(=O)Nc2nc3ccc(S(C)(=O)=O)cc3s2)n1	/	/	i	i	/
CSc1ccc2c(c1)C(N1CCN(C)CC1)Cc1ccccc1S2 (stereo unspecified)	25%	27µM*	i	i	27µM*!
COc1cc(C(=O)N(C(C)C)C2CCCCC2)cc(OC)c1OC	/	/	?	i	/
Cc1onc(-c2ccccc2)c1C(=O)OCc1nnc(-c2ccc([N+](=O)[O-])cc2)o1	?	11%	15µM*	i	-5%
CC1(C)CC2CC(C)(CN2C(=O)c2cc(-c3ccc(O)cc3)on2)C1 (stereo unspecified)	-5%	?	i	i	2%
CC(=O)c1cccc(-c2ccnc3c2CC(C(=O)NCCC(F)(F)F)O3)c1 (stereo unspecified)	/	/	?	7.3µM*	/
CCCOc1cc(C)c(S(=O)(=O)NCCOC)cc1C	-10%	-2%	18µM*	i	1%
CC1=C(C(=O)OCc2ccccc2)C(c2ccc(N(C)C)cc2)NC(=O)N1 (stereo unspecified)	-8%	?	?	i	?
Cc1n[nH]c(=S)n1/N=C/c1cccc(OCc2ccccc2)c1	6%	?	i	i	23%
CCn1c(C)cc(/C=C2/SC(=O)N(CC(=O)N3CCCC3)C2=O)c1C	?	1%	?	i	-1%
COC(=O)N/N=C\c1ccccc1OC/C=C/c1ccccc1	?	?	i	i	16µM*
CC(C)C[C@H]1CN(CCCC[C@H]2CNC(=O)C(=O)N2CC2CCCCC2)C(=O)C(=O)N1CC1CCCCC1	/	/	i	i	/
CC(C)(C)c1ccc(-c2cc(-c3ccccc3O)[nH]n2)cc1	?	9.2µM*	?	?	?
O=C(CCN1CCc2ccccc2C(c2ccccc2)C1)c1ccc2c(c1)OCCO2 (stereo unspecified)	5%	5.2µM*	?	?	?
COC(=O)c1sccc1NC(=O)Nc1ccc(F)cc1F	?	0%	i	i	-2%
Cc1ccc(C)c(N2CCN(C(=O)C3CCN(S(=O)(=O)c4c(C)noc4C)CC3)CC2)c1	12µM*	17%	?	8.2µM*	?
Cn1c(=O)c2c(nc(NCCNC(=O)c3ccco3)n2Cc2ccc(F)cc2)n(C)c1=O	?	2%	?	?	-6%

Screens (PubChem BioAssay)
